Compound activity (PubChem BioAssay)
Shown are actives, neighbours in structure and some others; about 0.93% of the full set was active somewhere.
RPL19A TOR yeast = RPL19A-GFP expression modulators in yeast, primary screen, cell-based, S. cerevisiae, multiplex flow cytometry, MLPCN | S. cerevisiae RPL19A-GFP strain, 3 h; hits give low values | 330,000 compounds, 0.3% hits | percent response vs DMSO, % at 10 µM;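 active means percent response vs DMSO below 50%; inconclusive means fewer than 70 events counted for the yeast strain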;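 further: median channel GFP fluorescence of the barcoded RPL19A-GFP strain; lower means less RPL19A-GFP as with rapamycin TOR inhibition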
MEP2 TOR yeast = modulators of MEP2-GFP levels in yeast, primary screen, S. cerevisiae, multiplex flow cytometry, MLPCN library. S. cerevisiae MEP2-GFP strain, 3 h; 100% = DMSO control level. GFP response vs DMSO, % at 10 µM. 330,000 compounds, 0.51% hits;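 active means GFP response versus DMSO above a set limit, roughly screen mean plus 3 SD, cut at about 180% in these data; inconclusive means fewer than 70 cells counted for a yeast strain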;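 further: median GFP fluorescence of the barcode-gated MEP2-GFP cells per well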
LAP4 TOR yeast = modulators of LAP4-GFP expression in yeast, primary screen, S. cerevisiae, multiplex flow cytometry, MLPCN library; 3 h; median GFP as percent of DMSO wells; GFP response vs DMSO, % at 10 µM; 320,000 compounds, 0.34% hits; AID 2023, 2009;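 active means GFP response vs DMSO above a set limit, about the screen mean plus 3 SD, cut at about 150% in these data; inconclusive means under 70 cell events counted for the yeast strain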
CIT2 TOR yeast = modulators of CIT2-GFP expression in yeast, primary screen, S. cerevisiae, GFP fusion, multiplex flow cytometry, MLPCN library; S. cerevisiae CIT2-GFP strain, 3 h; 100 means same as DMSO wells; GFP response vs DMSO, % at 10 µM; 320,000 compounds, 0.065% hits;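 active means GFP response relative to DMSO above a set limit, near the screen mean plus 3 SD, cut at about 150% in these data; inconclusive means Fewer than 70 cells measured for a yeast strain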;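 further: ratio of well median GFP fluorescence to mean of DMSO wells on the plate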
AGP1-GFP MLPCN = modulators of AGP1-GFP expression in yeast TOR pathway, primary screen, cell-based, multiplex flow cytometry, S. cerevisiae, MLPCN library. AID 2066, 2009. 320,000 compounds, 0.02% hits. 3 h; GFP as percent of DMSO wells. GFP response vs DMSO, % at 10 µM;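 active means GFP response relative to DMSO above a set limit, near screen average plus 3 SD, cut at about 150% in these data; inconclusive means fewer than 70 cells counted for the yeast strain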;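 further: median GFP channel fluorescence of the gated AGP1 strain per well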
Large screens that a line does not name were inactive; [ ] = dose if it differs, or a comment.

FC(F)(F)c1cccc(Cn2nnnc2-c2cccc(C(F)(F)F)c2)c1	none
CNc1cc(CSC)nc(SCc2ccc(Cl)cc2Cl)n1	LAP4 TOR yeast 164
CCN(CC(=O)NCCN1CCOCC1)S(=O)(=O)c1ccc(F)cc1	RPL19A TOR yeast inconclusive, MEP2 TOR yeast 280[may fluoresce red and violet], CIT2 TOR yeast inconclusive, AGP1-GFP MLPCN inconclusive
Cc1ccc(NC(=O)COc2ccc(Br)cc2C)cc1	MEP2 TOR yeast 243
COCCCNC(=O)c1ccc2c3c(onc13)-c1ccccc1C2=O	LAP4 TOR yeast 190
O=c1cc(N2CCCCC2)[nH]c(=O)n1C1CCCCC1	none
O=C(Nc1ccccc1)OC1CCC2CC1CCC2OC(=O)Nc1ccccc1 (stereo unspecified)	none
Cc1nnc(N2CCC(C(=O)N3CCCCC3)CC2)c2nn(-c3ccc(Cl)cc3)c(C)c12	none
CC(=O)c1ccc(NC(=O)C(Cc2ccccc2)NC(=O)c2ccco2)cc1 (stereo unspecified)	none
O=C(N=Nc1c(O)[nH]c2ccccc12)c1ccco1	MEP2 TOR yeast 493, LAP4 TOR yeast 197, AGP1-GFP MLPCN 152
Cc1ccc(S(=O)(=O)/N=C(/Nc2ccc(F)cc2F)c2ccc(F)cc2)cc1	none
CC(C)n1cnc2cc(NCc3nc4ccccc4n3C)ccc21	RPL19A TOR yeast 40[may fluoresce violet], CIT2 TOR yeast inconclusive, AGP1-GFP MLPCN inconclusive
CCCC(c1nnnn1CS(=O)(=O)c1ccc(C)cc1)N1CCC(C(N)=O)CC1 (stereo unspecified)	MEP2 TOR yeast 224[may fluoresce violet], CIT2 TOR yeast inconclusive, AGP1-GFP MLPCN inconclusive
O=S(=O)(NCCc1ccccn1)c1ccc(OC(F)(F)F)cc1	CIT2 TOR yeast 171[may fluoresce green]
COc1cc(/C=C/C(=O)O)ccc1O	none
CCc1cc(=O)oc2cc(OCC(=O)N3CC[C@@]4(O)CCCC[C@H]4C3)ccc12	none
Cc1ccsc1C(=O)N(Cc1nnc(-c2ccccc2Cl)o1)C1CC1	LAP4 TOR yeast 164
CCC(Sc1nc(=O)cc(N)n1-c1ccccc1)C(=O)Nc1cc(C)on1 (stereo unspecified)	MEP2 TOR yeast 385, LAP4 TOR yeast 183, AGP1-GFP MLPCN 162
COc1ccc(CN2c3cc(S(=O)(=O)N4CCOCC4)ccc3N3CCCC32)cc1 (stereo unspecified)	none
Cc1ccc2c(c1)c1c(c(=O)n(-c3ccccc3C)c(=O)n1CC(=O)NCC1CCCO1)n2C (stereo unspecified)	RPL19A TOR yeast 46
CC1CCCC(NC(=O)NC(=O)COC(=O)c2ccc(O)cc2O)C1C (stereo unspecified)	none
O=C(CNC(=O)c1ccco1)N=Nc1c(O)[nH]c2ccc([N+](=O)[O-])cc12	none
O=C(O)c1ccc(/C=C(\c2nc3ccccc3[nH]2)c2nc3ccccc3s2)cc1	MEP2 TOR yeast 223[may fluoresce violet], CIT2 TOR yeast inconclusive
COc1ccc(CCNC(=O)c2ccc(-c3ccc([N+](=O)[O-])cc3)o2)cc1OC	RPL19A TOR yeast 43[may fluoresce violet], MEP2 TOR yeast 196[may fluoresce violet], CIT2 TOR yeast inconclusive
CSc1nc(C)c(Cc2ccccc2)c(=O)[nH]1	none
CCn1c(=O)c2c(nc3n2CCCN3Cc2ccccc2)n(C)c1=O	none
O=C(O)CN1C(=O)C2C3C=CC(C3)C2C1=O (stereo unspecified)	none
CC1CCCCC1NC(=O)CN1CCN(Cc2ccccc2Cl)C1=O (stereo unspecified)	none
Cc1nccn1-c1ncnc2sc3c(c12)CCCC3	none
CC(=O)Nc1ccc(Nc2cc(C)nc3c(-c4ccc(Cl)cc4)c(C)nn23)cc1	MEP2 TOR yeast 262
CC1=C(C#N)c2nc(N)c(C#N)c(C)c2/C1=C\c1ccc(C)cc1	LAP4 TOR yeast 175
CCOC(=O)C1(Cc2ccccc2Cl)CCN(S(C)(=O)=O)CC1	none
CC1NC(=O)N(C)C2NC(=O)N(C)C(c3ccccc3)C12 (stereo unspecified)	RPL19A TOR yeast 46[may fluoresce violet], MEP2 TOR yeast 363[may fluoresce violet], CIT2 TOR yeast inconclusive, AGP1-GFP MLPCN inconclusive
O=C(NCC1CCCO1)C1CCN(S(=O)(=O)N2CCCC2)CC1 (stereo unspecified)	none
O=C(COC(=O)c1ccc(Cl)cc1)NC1CCCCCC1	none
Nc1ccc(O)c2ccccc12	MEP2 TOR yeast 183[may fluoresce violet], CIT2 TOR yeast inconclusive
Oc1c(N=Nc2ccccn2)ccc2ccccc12	LAP4 TOR yeast 171
CC(=O)/C(C#N)=C1\NC(=O)C(Cc2ccc(C)c(Cl)c2)S1 (stereo unspecified)	none
O=C(/C=C(\O)c1ccccc1)C(=O)NNC(=O)c1ccccc1[N+](=O)[O-]	MEP2 TOR yeast 202[may fluoresce violet], CIT2 TOR yeast inconclusive
COc1ccc(CNc2nc(-c3cccnc3)nn2C(=O)c2ccco2)cc1	MEP2 TOR yeast 280[may fluoresce violet], CIT2 TOR yeast inconclusive, AGP1-GFP MLPCN inconclusive (no result: RPL19A TOR yeast)
Cc1ccc(OCC(=O)N2CCN(C(=O)c3ccco3)CC2)cc1	none
COc1ccc(CNC(=O)C(CC(C)C)NC(=O)c2ccccc2C)cc1 (stereo unspecified)	MEP2 TOR yeast 200[may fluoresce violet], CIT2 TOR yeast inconclusive
Cc1ccc(S(=O)(=O)NC2CCCC2)cc1C(N)=O	none
CSc1ccc(C(=O)C2CCCN(Cc3ccc(N4CCNC4=O)cc3)C2)cc1 (stereo unspecified)	none
O=C1NC(Cc2ccccc2)C(=O)Nc2ccc(Br)cc21 (stereo unspecified)	none
CCOc1ccc(NC(=O)CCC(=O)NNC(=O)COc2ccc(C)cc2)cc1	none
COc1ccc2c(c1OC)C(=O)N1C2SC[C@H]1C(=O)NC1CCCC1 (stereo partly specified)	RPL19A TOR yeast 6.8[may fluoresce violet], CIT2 TOR yeast inconclusive, AGP1-GFP MLPCN inconclusive
C/C(CCC12CC3CC(CC(C3)C1)C2)=N\NC(N)=S	LAP4 TOR yeast 184
Cc1cccc(CSc2cccc3cccnc23)c1	LAP4 TOR yeast 164
CN1CCN(C(=O)/C(=C/c2ccccc2Cl)NC(=O)c2ccccc2)CC1	MEP2 TOR yeast 475[may fluoresce violet], CIT2 TOR yeast inconclusive
O=C(NN1C(=O)/C(=C\c2ccc(O)c([N+](=O)[O-])c2)SC1=S)c1ccccc1Cl	MEP2 TOR yeast 175, LAP4 TOR yeast 154
CC(C)C(C(=O)NCc1ccco1)N(Cc1ccco1)C(=O)CNS(=O)(=O)c1ccc(F)cc1 (stereo unspecified)	RPL19A TOR yeast 24[may fluoresce violet], MEP2 TOR yeast inconclusive, CIT2 TOR yeast inconclusive, AGP1-GFP MLPCN inconclusive
CCc1nnc(NC(=O)c2ccc(S(=O)(=O)N3CCCC(C)C3)cc2)o1 (stereo unspecified)	LAP4 TOR yeast 150
CCOC(=O)C1=C(c2ccccc2)NC(=S)NC1c1cc([N+](=O)[O-])ccc1OC (stereo unspecified)	MEP2 TOR yeast 272 (no result: RPL19A TOR yeast)
